Results: ChEMBL document CHEMBL4888484, “Replenishing the malaria drug discovery pipeline: Screening and hit evaluation of the MMV Hit Generation Library 1 (HGL1) against asexual blood stage Plasmodium falciparum ,using a nano luciferase reporter read-out” (2022)
About 410 (8.5%) of roughly 4,800 compounds showed an effect of 50% or more. The full list was thinned out, with strong results kept by preference.

test system: Plasmodium falciparum; test: Confirmatory screen in NF54 pLDH assay, in single point, at 2uM, 72h; assay type: functional, Erythrocyte; conditions: timepoint 72 hour

SMILES	% Inhibition [%]
COc1ccc(NC(=O)CC(C)(C)CC(=O)O)cc1	10
O=C(COc1ccc(Cl)cc1)N[C@H](CO)CC1CCCC1	4
Cc1ccc(Cl)cc1N1CCN(C(=O)c2ccc3noc(-c4ccc(F)cc4)c3c2)CC1	-13
C[C@@H](CNc1ncc(C(=O)N2CCOCC2)cc1Cl)c1nncn1C	-9
Cc1nn(C)c(C)c1CCCN[C@@H](C)c1cccc(O)c1	4
OC(CNC1CCCNc2ccccc21)c1ccc(Cl)s1 (centres undefined)	51
Cc1nc(-c2ccc3[nH]c(=O)[nH]c3c2)cs1	9
O=C(Cn1nc(C2CC2)nc1C1CC1)N1CCOCC1	11
Cc1noc(OCCc2ccccc2)n1	11
CC[n+]1c(/C=C/N(C)c2ccccc2)oc2ccccc21	76
O=S(=O)(c1ccco1)N1CC[C@H](Oc2ccccc2)C1	10
O=C(O)C1c2ccccc2C(=O)N(C2CCCCC2)C1c1ccc(Cl)cc1 (centres undefined)	-3
Cc1cc(-n2c(C)cc(C(=O)Cn3c(C(F)(F)F)ccc(C(N)=O)c3=O)c2C)no1	23
Cc1ccc(-c2c[n+](-c3ccc(OC(F)F)cc3)c3n2CCCCC3)cc1	60
c1ccc(-c2nc(C[n+]3ccc4c(c3)CCCC4)cs2)cc1	56
O=C1NC2(CCCC2)Nc2ccccc21	2
COc1cc(C)c2[nH]c3c(c(=O)c2c1)CN(CC(=O)Nc1ccc(F)c(C)c1)CC3	17
CN(Cc1ccc(F)cc1Cl)[C@H]1CCc2nnc(C3CCOCC3)n2CC1	-4
O=C(O)CCCC(=O)NCCc1ccc(Cl)cc1	-19
CCC(CC)C(=O)c1c[nH]c(C(N)=O)c1	-17
O=C(Nc1ccccc1)C1=NN(CC(=O)N2CCCCC2)C(=O)CC1	-1
CC[C@@]1(C)CCCN(C(=O)Cc2c(C)noc2Cl)C1	87
COc1ccc(CCc2nnc3n2CCOC3)cc1	-1
CNCC(=O)Nc1ccccc1C(F)(F)F	-9
CC1CCCN(C2(N3CCCC(C)C3)C(=O)Nc3ccc(F)cc32)C1 (centres undefined)	19
CCC(C)(CC)[C@@](O)(C#CC[N+]1(Cc2ccccc2)CCCCC1)c1ccccc1	22

SMILES	% Inhibition [%]
C[C@@H](C(=O)N1CCN(C/C=C/c2ccccc2)CC1)N1Cc2ccccc2C1=O	0
COc1ccc(-c2noc([C@H](C)NC(=O)N3CCNC(=O)C3)n2)cc1OC	6
Cc1c([C@@H](NCc2ncccc2O)C(C)C)oc2ccccc12	94
Cc1c2c(C(F)(F)F)cc(=O)n(CCC(=O)Nc3ncc(Cl)cc3Cl)c2nn1C	-7
CC(C)(C)C(=O)NCCNC(=O)c1ccccn1	13
Nc1c(-c2ccc(F)cc2)nsc1C(=O)NC1CCN(Cc2ccccc2)CC1	8
Cc1noc(C)c1CC(=O)Nc1cccc(-c2nnco2)c1	9
CCN(CCN(C)C)C(=O)c1cccc(-c2ccc3nccc(N)c3c2)c1	96
O=C(N[C@@H](N1CCCCCC1)C(Cl)(Cl)Cl)c1cccc(Cl)c1	-20
CC1CCCN(c2nc(O)c3c(n2)NC(=O)CC3c2cccc(C(F)(F)F)c2)C1 (centres undefined)	9
COc1cccc(CNC(=O)Cn2c(=O)n(C)c(=O)c3c2c(-c2ccccc2)cn3C)c1OC	-10
c1ccc(-c2c[nH]c([C@H]3CCCN(c4ncnc5[nH]ncc45)C3)n2)cc1	-7
CNC(=NCC(C)(C)c1ccc(OC)cc1)NC	7
COc1ccc(NC(=O)Cn2cnc3nc(N4CCOCC4)ncc3c2=O)cc1	15
O=C1c2ccccc2C(=O)N1CCc1csc(Cn2cncn2)n1	10
O=C(Cn1cnc2cc3c(cc21)OCCCO3)Nc1ccc(F)cc1	13
CC[N+](CC)(CC(=O)OC1CC2CCC1(C)C2(C)C)CC(=O)OC1CC2CCC1(C)C2(C)C (centres undefined)	92
Cc1ccc(NC(=N)NC2=N[C@@H](CC(=O)Nc3cccc(C(F)(F)F)c3)C(=O)N2)cc1	-10
C[C@@H]1CN(CCN(C)C(=O)Nc2nc(C3CC3)cs2)C[C@H](C)O1	9
C=Cn1cc[n+](CC(=O)c2ccc(-c3ccccc3)cc2)c1	51
CC(C)c1ccc(Oc2cnn(-c3cccc(Cl)c3)c(=O)c2Nc2cccc(C(=O)NC3CC3)c2)cc1	54
Cc1c(C)n(C[C@H](O)Cn2c(C(F)(F)F)nc3ccccc32)c2c(Cl)cccc12	-15
Cc1cccc(CNc2cc([C@H]3C[C@@H](N)C3)nc(N3CCCC3)n2)c1	14
Cc1nn(C)c(Cl)c1CNCc1ccc(N2CCCCC2)nc1	-13
Cc1nn(C)c(C)c1-c1cc(C(=O)Nc2cc(F)ccc2F)c2c(C)nn(C)c2n1	2
Cc1cccc2c(-c3cc(N)nc(N)n3)c[nH]c12	100

SMILES	% Inhibition [%]
CC(C)(C)OC(=O)Nc1cccc(N)n1	8
O=S(=O)(Nc1ccc2nncn2c1)c1c(F)cccc1Cl	-18
CCCC[C@H](CC)C(=O)Nc1c(C)cccc1CC	-8
CCCC1CCC(c2ccc(-c3noc(-c4ccc(O)c(F)c4)n3)cc2)CC1 (centres undefined)	4
CC1CCN(C(=O)NCC2CCC(F)(F)CC2)CC1n1ccnc1 (centres undefined)	12
CCn1cc(S(=O)(=O)N(C)Cc2nn(CC)cc2Cl)cn1	8
CN1N=C(C(=O)NC2CCC3CCCCC3C2)CCC1=O (centres undefined)	-20
CCOc1ncc(Br)cc1C(=O)O	-19
Cc1ccc(S(=O)(=O)Cc2nc(-c3ccc(C(=O)Nc4c(C)cccc4C)cc3)oc2C)cc1	13
N#Cc1cccc(-c2n[nH]c3c2CN(c2ccc(-c4ccccc4)nn2)CC3)c1	100
Cc1cc(C)n(S(=O)(=O)c2cccc3cccnc23)n1	-10
Cc1cnc(NC(=O)c2ccc3ncoc3c2)c(Br)c1	15
Cc1cc2ncn(CN3CC[C@@H](NC(=O)OC(C)(C)C)C3)c2cc1C	-7
Cc1cccc(NC(=O)CC(C)(C)CC(=O)O)c1C	13
COc1ccc(NC(=O)C2=Cc3cc(Cl)cc(OC)c3OC=C2)cc1	-1
NC(=O)c1nnn2c1C(=O)N[C@H](c1ccc(Cl)cc1)C2	-13
CN1CCN(C2(CNc3ccnc4ccccc34)CCCC2)CC1	98
Cc1c(C)c2ccc(NC(=O)c3cc4ccccc4o3)cc2[nH]c1=O	78
COc1ccc2cc3n(c2c1)C[C@](C(=O)NC1CCCCCC1)(c1ccccc1)N(Cc1ccccc1Cl)C3=O	13
Cc1c(NC(=O)c2ccc(-c3cccc(F)c3)o2)cccc1-c1nc2ncccc2o1	-2
Cc1noc(C)c1CN1CCNC(=O)CC1	-14
Cc1cc(C(=O)Nc2nc(-c3ccc4c(c3)CCC4)n[nH]2)no1	7
COc1cc(CNCCN2CCOCC2)ccc1OCc1cccc(C)c1	7
N#Cc1c(CN(CCn2cccn2)Cc2cn3ccccc3c2C#N)cn2ccccc12	-22
Cc1ccc(OCc2cccc(C(=O)N3CCC[C@@H]3CN3CCCCC3)c2)cn1	9
Cc1cc(C)cc(NC(=O)Cc2nnc3ccc(C(=O)Nc4ccccc4)cn23)c1	8

SMILES	% Inhibition [%]
Cc1ccc(CN2C(=O)NC3(CCCCC3C)C2=O)c(OCC2CCOC2)c1 (centres undefined)	6
O=C(CCc1nc2ccccc2c(=O)[nH]1)Nc1ccc(-n2cnnn2)cc1	6
N#Cc1ccc(O)c(NC(=O)c2snc(O)c2Cl)c1	-3
COc1ccccc1OCC(=O)Nc1ccccc1-n1cnnc1C	12
O=C1CCC(C(=O)N2CCC[C@H]2c2ccncc2)=NN1c1ccccc1	-11
NS(=O)(=O)N1CCN(Cc2ccn(C3CCCC3)n2)CC1	9
Cc1noc(C)c1C(=O)NC[C@H](O)Cn1ccccc1=O	6
C[C@H](NC(=O)c1cocn1)c1ccccc1NC(=O)c1cocn1	-7
O=C(O)c1cc(C=Cc2ccc3ncccc3c2)ncn1	11
O=c1[nH]c(=O)n(Cc2nc(-c3ccco3)no2)cc1Cl	3
CC(C)OC[C@@H](O)CN1CC(C2CCC2)C1	-19
CCCOc1cccc2c(NC3CCN(CCOC)CC3)ccnc12	48
O=C(NCc1cccc(Cl)c1)[C@H]1CCCN(c2nc3cccnc3n(Cc3ccccc3)c2=O)C1	-7
NC1CC(NCCc2cccc3cccnc23)c2ccccc21 (centres undefined)	36
O=C(CC1CCOCC1)N1CCN(C(=O)c2ccco2)CC1	-18
CCCN(CC(=O)O)S(=O)(=O)c1cccc(C)c1Br	-23
COc1ccc(-c2noc(CCn3c(=O)[nH]c4cc5c(cc4c3=O)OCO5)n2)c(OC)c1	6
CC(C)O[C@@H]1CCN(C[C@H](O)c2ccc(C(F)(F)F)cc2)C1	42
CC(C)c1nnc(Cn2nnc(-c3ccncn3)n2)s1	-12
Cc1cc(C(=O)Nc2cc(C)nn2C)nc(N(C)C)n1	8
CS(=O)(=O)N1CCC(C(=O)Nc2c(C(N)=O)sc3nc(C(F)F)cc(C4CC4)c23)CC1	5
Oc1nccc(C(F)(F)C(F)(F)F)n1	-3
COc1cccc(-c2cc(C(=O)Nc3ccc(F)c(Cl)c3)c3c(C)nn(C)c3n2)c1	4
Cn1c(-c2ccc(Cl)c(Cl)c2)c[n+](CC(=O)c2ccc(F)cc2)c1N	-12
COc1ccc2[nH]c3c(c2c1)CC(C(=O)O)NC3c1ccc(OC)c(CN2CCN(c3ccccc3F)CC2)c1 (centres undefined)	72
Cc1cccc(NC(=O)c2cc(C)nc3c2c(C)nn3-c2ccc(F)cc2)c1	0
